“And” between values parts separate entries of the source, which are not always exact repeats. Equal entries are not always repeated. Results filed as inconclusive are left out. A call without a number means that no potency is given here. The source made the active and inactive calls. Calls come from the whole dose curve; as a rule, active = well fitted cell-killing curve with a large enough effect in the repeat runs; inconclusive = weak or mixed curves, or effect the other way; inactive = no such curve, though single readings can be large or run the other way.
Test: qHTS assay to identify small molecule agonists of the vitamin D receptor (VDR) signaling pathway - cell viability counter screen (AID 743224); note: nearly all actives have a fitted effect of over 50% in size
Settings: VDR-bla HEK293T viability, CellTiter-Glo luminescence, 16 h; series mostly up to 62.6 µM
From the text: U.S. Tox21 Program National Center for Advancing Translational Sciences [NCATS] NIH Chemical Genomics Center [NCGC] U.S. Environmental Protection Agency [EPA] National Institutes of Environmental Health Sciences [NIEHS] National Toxicology Program [NTP] U.S. Food and Drug Administration [FDA] Tox21 Assay Overview: The vitamin D receptor (VDR), a member of nuclear hormone receptor superfamily, plays a critical role in calcium homeostasis and bone metabolism. It is also involved in cell differentiation and growth, and thrombogenicity. […] The cytotoxicity of the Tox21 compound library against the VDR-bla cell line was tested in parallel by measuring the cell viability using CellTiter-Glo assay (Promega, Madison, WI) in the same wells.
Tox21 Assay Protocol Summary: VDR-bla cells were dispensed at 2,000 cells/6 uL/well into black wall/clear-bottom 1536-well plates using a Multidrop Combi (Thermo Fisher Scientific, Waltham, MA) dispenser. After the assay plates were incubated at a 37C and 5% CO2 for 4 h, 23 nL of compounds dissolved in DMSO, positive controls or DMSO only was transferred to the assay plate by a Pintool station (Kalypsys, San Diego, CA). The plates were incubated at 37C and 5% CO2 for 16 h. After 1 uL of LiveBLAzerTM B/G FRET substrate was added using a Bioraptr Flying Reagent Dispenser (FRD) workstation (Beckman Coulter, Indianapolis, IN, USA), the plates were incubated at room temperature for 2 h, and fluorescence intensity was measured by an Envision plate reader (PerkinElmer, Shelton, CT). For cell viability readout that measures cytotoxicity, 3 ul/well of CellTiter-Glo reagent was added into the assay plates using a FRD. After 30 min incubation at room temperature, the luminescence intensity in the plates was measured using a ViewLux (PerkinElmer) plate reader.
For `C=CC(=O)OCCn1c(=O)n(CCOC(=O)C=C)c(=O)n(CCOC(=O)C=C)c1=O`, the Potency was 49 µM (active). For `Clc1ccc2n[nH]nc2c1`, the Potency was “inactive”. With `Oc1ccc(Cl)cc1Sc1cc(Cl)ccc1O` the Potency was 21.8 µM (active) and 23.7 µM (active). With `CC(=O)S[C@@H]1CC2=CC(=O)CC[C@]2(C)[C@H]2CC[C@@]3(C)[C@@H](CC[C@@]34CCC(=O)O4)[C@H]12` the Potency was “inactive”. For `O=C(Oc1ccccc1)c1ccccc1C(=O)Oc1ccccc1`, the Potency was “inactive”. With `Cc1cc(O)c2ccccc2c1O` the Potency was 7.5 µM (active). For `Nc1cc(C(F)(F)F)ccc1S`, the Potency was “inactive”. For `CC1=C(/C=C/C(C)=C/C=C/C(C)=C/C=O)C(C)(C)CCC1`, the Potency was 15.4 µM (active). In the case of `O=C1CCCc2c1cc1ccc3cccc4ccc2c1c34`, the Potency is reported as “inactive”. In the case of `CCCCCCCCCCCCCC[P+](CCCC)(CCCC)CCCC` (tested in a mixture with another compound), the Potency is reported as “inactive”. In the case of `CCCCCOC(=O)CCCC`, the Potency is reported as “inactive”. With `CCN(C(=O)c1cc(C)cc(OC[C@H](C)Nc2ccncc2)c1)C(C)C` the Potency was “inactive”. With `CNC(=O)c1ccccc1` the Potency was “inactive”. In the case of `Cc1cc(O)c(Cl)c(C)c1Cl`, the Potency is reported as 43.6 µM (active). For `CCCCCCCCCOC(=O)c1ccc(O)cc1`, the Potency was 17.1 µM (active). With `C[n+]1ccn(Cc2ccccc2)c1` the Potency was “inactive”. In the case of `CCCCCCCCCCCCCCCS(=O)(=O)Oc1ccccc1`, the Potency is reported as “inactive”. With `CCCCN(CCCC)C(=O)N(CCCC)CCCC` the Potency was “inactive”. With `OC1(c2ccc(Cl)c(C(F)(F)F)c2)CCN(CCCC(c2ccc(F)cc2)c2ccc(F)cc2)CC1` the Potency was 13.3 µM (active). With `CC(=O)OCC(C)OC(C)=O` (stereo not given) the Potency was “inactive”. For `CCCC(c1cc(C(C)(C)C)c(O)cc1C)c1cc(C(C)(C)C)c(O)cc1C`, the Potency was 7.86 µM (active). For `COc1cc(-c2ccc(N=C=O)c(OC)c2)ccc1N=C=O`, the Potency was “inactive”. With `CC(C)n1nc(-c2cc3cc(O)ccc3[nH]2)c2c(N)ncnc21` the Potency was 15 µM (active). With `CCCCc1oc2ccc(NS(C)(=O)=O)cc2c1C(=O)c1ccc(OCCCN(CCCC)CCCC)cc1` the Potency was 26.6 µM (active). For `CCCCCCCC/C=C\CCCCCCCCOCCO`, the Potency was 25.4 µM (active). In the case of `Cc1ccc(O)c2ncccc12`, the Potency is reported as 0.944 µM (active). With `CC(C)(C)CC(C)(C)c1ccc(O)c(Cc2ccc(Cl)cc2Cl)c1` the Potency was 23.7 µM (active). In the case of `CCCCCCCC/C=C/CCCCCCCC1=NCCN1CCO`, the Potency is reported as 34.7 µM (active). For `CSc1ccc(C(=O)c2[nH]c(=O)[nH]c2C)cc1`, the Potency was “inactive”. With `O=C(Oc1cccc2cccnc12)c1ccccc1` the Potency was 3.76 µM (active). For `C[C@H]1[C@H]2CC[C@H]3[C@@H]4CC=C5C[C@@H](N(C)C)CC[C@]5(C)[C@H]4CC[C@]23CN1C`, the Potency was “inactive”. In the case of `Cc1[nH]cnc1C[C@H]1CCc2c(C)c3ccccc3n2C1=O`, the Potency is reported as “inactive”. With `O=C(Nc1cccc([N+](=O)[O-])c1)c1cc2ccccc2cc1O` the Potency was 1.23 µM (active). For `CCN(C(=O)N(CC)c1ccccc1)c1ccccc1`, the Potency was “inactive”. For `Cc1cc(=O)oc2cc(N(C)C)ccc12`, the Potency was “inactive”. With `CCCN(CCC)c1c([N+](=O)[O-])cc(C(F)(F)F)c(N)c1[N+](=O)[O-]` the Potency was 13.8 µM (active). In the case of `N#CC1(c2ccc(F)cc2)CCC(=O)CC1`, the Potency is reported as “inactive”. In the case of `CC/C(=C(\c1ccc(O)cc1)c1ccc(OCCN(C)C)cc1)c1ccccc1`, the Potency is reported as 17.4 µM (active). With `Cn1cc(C(=O)[C@@H]2CCc3nc[nH]c3C2)c2ccccc21` the Potency was “inactive”. In the case of `CCCCCCCC[N+](CCCCCCCC)(CCCCCCCC)CCCCCCCC`, the Potency is reported as 8.69 µM (active).

Reference: PubChem BioAssay (Tox21)
Potency is the fitted concentration of half-maximal effect.
